High-throughput results (PubChem)
This is a sample that favours compounds with a hit; in the whole collection about 0.9% have one here.
SRC1 TRFRET art – TR-FRET artefact, counter-screen to PPARgamma/SRC-1 agonist assay | actives 0.34% (n = 99,000) | AID 1051 | TR-FRET ratio at 8 µM | TR-FRET detection artefact counter-screen, emission ratio; active compounds read high; in the data active = TR-FRET ratio above about 2300
SRC3 TRFRET art – counter-screen for PPARgamma SRC-3 recruitment agonists: TR-FRET artefact. PPARgamma/SRC-3 format; active compounds read high. TR-FRET ratio at 8 µM. actives 0.39% (n = 99,000). AID 1048
SRC2 TRFRET art – counter-screen for PPARgamma SRC-2 recruitment agonists: TR-FRET artefact; active compounds read high; TR-FRET ratio at 8 µM; actives 0.4% (n = 200,000); AID 1049
PPARg SRC3 recr – promotes SRC-3 coactivator recruitment by human PPARgamma; AID 731; biochemical PPARgamma/SRC-3 coactivator recruitment assay; P37231; actives 0.26% (n = 200,000); activation, % at 8 µM; in the data active = activation above about 23%;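 also: 0% = DMSO and 100% = reference agonist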
Target sequence (P37231 whole entry, looked up): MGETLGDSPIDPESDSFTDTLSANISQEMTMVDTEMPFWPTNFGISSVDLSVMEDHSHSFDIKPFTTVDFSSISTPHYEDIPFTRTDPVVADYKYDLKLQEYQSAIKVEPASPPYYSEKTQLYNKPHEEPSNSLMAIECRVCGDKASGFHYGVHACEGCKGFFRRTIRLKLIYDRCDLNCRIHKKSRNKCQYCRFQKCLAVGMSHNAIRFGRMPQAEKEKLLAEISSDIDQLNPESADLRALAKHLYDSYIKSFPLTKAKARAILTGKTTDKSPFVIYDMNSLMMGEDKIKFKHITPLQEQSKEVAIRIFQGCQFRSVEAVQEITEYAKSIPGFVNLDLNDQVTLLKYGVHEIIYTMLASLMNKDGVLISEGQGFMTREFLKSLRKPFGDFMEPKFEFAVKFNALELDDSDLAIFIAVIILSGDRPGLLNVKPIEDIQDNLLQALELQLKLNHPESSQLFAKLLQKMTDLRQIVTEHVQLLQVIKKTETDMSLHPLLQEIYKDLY
PPARg SRC1 recr – PPARgamma-driven SRC-1 recruitment agonism; PPARgamma-SRC-1 coactivator recruitment biochemical assay; activation, % at 8 µM; actives 0.41% (n = 200,000); in the data active = activation above about 19%;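 also: 0% = DMSO and 100% = reference agonist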
PPARg SRC2 recr – PPARgamma-driven SRC-2 recruitment agonism | P37231 | PPARgamma LBD-SRC-2 recruitment, biochemical | activation, % at 8 µM | actives 0.34% (n = 200,000); in the data active = activation above about 22%;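 also: 0% = vehicle and 100% = reference agonist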
Numbers without * were called inactive; nt = no result shown. Rule as the data show it, unless noted: active = TR-FRET ratio above about 2000; inactive = the rest.

SMILES | SRC1 TRFRET art | SRC3 TRFRET art | SRC2 TRFRET art | PPARg SRC3 recr | PPARg SRC1 recr | PPARg SRC2 recr
COc1ccc(CC(=O)NCc2nnc(SCC(=O)Nc3cccc(F)c3)n2C)cc1 | 1764 | 1574 | 1397 | -2 | 3 | 38*
Fc1ccc(C2CC(c3cccs3)=NN2C(=S)Nc2ccccc2)cc1 (configuration not stated) | 2336* | 1821 | 1687 | 4 | 10 | 14
O=C(CSc1nc2cc(Cl)ccc2c(=O)n1Cc1ccco1)Nc1ccc(S(=O)(=O)N2CCOCC2)cc1 | 2098 | 2505* | 2029* | 6 | 6 | -3
N#Cc1c2c(c(-c3ccccc3Cl)[nH]c1=S)CCCC2 | 3189* | 2745* | 2762* | 21 | 40* | 44*
COc1ccc2c(c1)c(C(O)CN1CCC3(CC1)OCCO3)c(C)n2C (configuration not stated) | nt | nt | 1404 | -5 | 1 | 0
COc1ccc(C2=NN(C(=O)CSc3nc4ccccc4s3)C(c3ccc(F)cc3)C2)cc1 (configuration not stated) | 1833 | 1435 | 1326 | -4 | -8 | 8
CC(C)CCN1CCN(Cc2ccc(Oc3ncccn3)cc2)CC1CCO (configuration not stated) | 1614 | 1525 | 1741 | -3 | -1 | 3
O=[N+]([O-])c1ccc(COc2cccc(CNc3ccc(F)cc3)c2)cc1 | 1914 | 1639 | 1394 | -4 | -2 | -3
COc1cccc(C(=O)N/N=C/c2cn[nH]c2-c2ccc(OC)cc2OC)c1 | nt | nt | 1427 | -9 | -3 | -4
Cc1cccc(N(CC(=O)N2CCN(c3ccc(F)cc3)CC2)S(C)(=O)=O)c1C | 2469* | 1507 | 1524 | 2 | 29* | 0
Cc1cc(/C=C2/C(=O)N(C)C(=S)N2C)c(C)n1C1CC1 | 1884 | 1564 | 1763 | -1 | 3 | 22*
COc1ccccc1-n1c(SCC(=O)NC(C)(C)C)nc(O)cc1=O | nt | nt | 1559 | 4 | 6 | 6
CCN(CC)C(=O)CSc1nc2ncccc2[nH]1 | nt | nt | 1315 | 32* | 6 | 10
Cc1ccc(C(=O)Nc2ccc(N3CCCC3)cc2)cc1 | 1942 | 1531 | 1744 | 6 | 22* | 5
CN(C)c1ccc(/C=C/c2cc[n+](C)cc2)cc1 | nt | nt | 1364 | 8 | 9 | 4
O=C(O)c1ccc2c(c1)C(=O)N(N1C(=O)c3ccccc3C1=O)C2=O | 1730 | 1424 | 1533 | -3 | -1 | 0
N#Cc1c(-c2ccccc2Cl)cc(-c2ccccc2)[nH]c1=S | 1755 | 1776 | 1570 | 6 | 8 | 3
O=C(Nc1ccc(N2CCOCC2)cc1)Nc1ccc2nsnc2c1 | 2437* | 1642 | 1863 | 9 | 7 | 11
CCOC(=O)c1sc2nc(CC(=O)OC)nc(NCc3ccc(F)cc3)c2c1C | nt | nt | 3064* | -1 | 8 | 57*
Cc1ccc(-c2cc(C(=O)NCc3cnn(C)c3C)c3cc(Br)ccc3n2)cc1 | nt | nt | 2130* | 22 | 14 | 19
NC1=CC(=O)c2cccc3cccc1c23 | nt | nt | 1735 | 26* | 17 | 13
O=C(COC(=O)c1ccccc1C(=O)c1ccccc1)NCCc1ccccc1 | 1888 | 1639 | 1651 | 6 | 21* | 5
O=C(O)C(CC1CCCCC1)N1CCS(=O)(=O)CC1 (configuration not stated) | 1666 | 1679 | 1801 | 12 | 15 | 7
Cc1ccc(C(=O)OCC(=O)c2ccc[nH]2)s1 | 1844 | 1557 | 1546 | 2 | -6 | -1
CC(C)n1c(SCC(=O)NCc2ccco2)nc2c1c(=O)n(C)c(=O)n2C | nt | nt | 1612 | -1 | 20* | 3
SMILES | SRC1 TRFRET art | SRC3 TRFRET art | SRC2 TRFRET art | PPARg SRC3 recr | PPARg SRC1 recr | PPARg SRC2 recr
Cc1ccc(SCCC(=O)NC2CC2)cc1 | 1739 | 1688 | 1481 | 5 | 5 | 4
C/C(=N/NS(=O)(=O)c1ccc(C)cc1)c1cccc(NC(=O)c2cccc(Cl)c2)c1 | nt | nt | 1498 | -1 | 9 | 7
Cc1cc(C)cc(N2C(=O)CSC2c2cccs2)c1 (configuration not stated) | 1726 | 1827 | 1989* | 0 | 7 | 11
COC(=O)c1ccc2c(c1)NC(=O)C(N1CCCC1)S2 (configuration not stated) | nt | nt | 1526 | 1 | 0 | 4
Nc1nc(-c2ccco2)nn1S(=O)(=O)c1ccc(Cl)cc1 | 1737 | 1487 | 1706 | 1 | 4 | 5
Cc1ccc(NC(=O)CSc2ncnc3ccccc23)cc1S(=O)(=O)N1CCCCC1 | 1842 | 2119* | 1451 | 5 | 5 | 1
Cc1ccc(OCC(=O)NS(=O)(=O)c2ccccc2)cc1 | 1979 | 1655 | 1545 | 7 | 11 | -2
CCOC(=O)c1sc(-c2ccccn2)nc1C | 1830 | 1708 | 1392 | 4 | 0 | 2
Cc1cccc(N2C(=S)N=C(Nc3c(C)cccc3C)C23CCOC(C)(C)C3)c1 (configuration not stated) | nt | nt | 1615 | -3 | -7 | -3
O=C(COc1ccccc1)Nc1ccc(Cl)cc1Cl | 1674 | 1558 | 1637 | 2 | 3 | -1
Cc1ccc(Sc2c(C=O)c3ccccc3n2C)cc1 | nt | nt | 1743 | -1 | 7 | 9
O=C(Nc1cccc(S(=O)(=O)NC2=NCCCCC2)c1)c1cc(-c2ccc(Cl)cc2)nc2ccccc12 | 2062 | 2132* | 1927 | 4 | 0 | 9
COc1ccc([N+](=O)[O-])cc1NC(=S)NC(NC(=O)C(c1ccccc1)c1ccccc1)C(Cl)(Cl)Cl (configuration not stated) | nt | nt | 2107* | 4 | 3 | 7
O=c1c2cnn(-c3ccccc3)c2nc(-c2cccs2)n1-c1cccc(Cl)c1 | 1717 | 2389* | 1669 | 11 | 3 | 0
COc1cccc(C(=O)Nc2ccc(-c3nc4ccccc4o3)c(O)c2)c1 | nt | nt | 2264* | -5 | 3 | 9
CC(=O)Nc1ccc(S(=O)(=O)Nc2nc3ccccc3nc2Sc2nncn2C)cc1 | nt | nt | 2233* | 0 | 0 | 7
Cc1cc2nc(-c3ccc(SCC(=O)Nc4ccc(S(=O)(=O)NC5CC5)cc4)nc3)[nH]c2cc1C | 2422* | 3182* | 2456* | 3 | 13 | 10
COc1ccc(-c2ccc(C#N)c(SCC(=O)OCc3ccccc3)n2)cc1OC | nt | nt | 2143* | 5 | -4 | -1
CCCOc1ccc(C2C(=O)N(C3CCCCC3)CC(=O)N2C2CC2)cc1OC (configuration not stated) | nt | nt | 1503 | 3 | 1 | 12
C=CCn1c(NCc2cc(C)ccc2O)nc2ccccc21 | nt | nt | 1758 | 3 | 8 | 19
CCOC(=O)c1c(NC(=O)CSc2nnc(-c3c[nH]c4ccccc34)n2CCOC)sc2c1CCCCC2 | 1650 | 1556 | 1477 | 8 | -1 | 0
O=C(CC1CCCC1)Nc1ccc2c(c1)CCC2 | nt | nt | 1871 | 13 | 8 | 57*
